Source: PubChem (University of Kansas High Throughput Screening Laboratory)
Rows were chosen to be rich in hits. Some 3.6% of all compounds tested hit in one or more screens of this group.
mHTT-CaM PPI inh: disrupts binding of mutant huntingtin to calmodulin; 3.6% of 190,000 active; AlphaScreen His-mHTT/GST-CaM binding, luminescence; P42858; inhibition, % at 15 µM; AID 1671202;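 also: 0% = both proteins with DMSO and 100% = one protein alone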
Pf apPOL block: Pf-apPOL DNA polymerase inhibition. Recombinant Pf-apPOL, molecular beacon fluorescence, 1.5 h. inhibition, % at 10 µM. 0.25% of 210,000 active. AID 1794808
The depositor's hits bear a star; . = no result given. Rule as the data show it: active = inhibition above about 50%; inactive = the rest.

SMILES	mHTT-CaM PPI inh	Pf apPOL block
Cc1ccccc1CNC(=O)C1(C)CCCN(C(=O)NC2CCCCC2)C1 (stereo not drawn)	-10	11
Cc1ccc(-c2nc3ncccn3c2Nc2c(C)cccc2C)o1	10	-6
O=C(Nc1ccc(Cl)cc1)c1cc(S(=O)(=O)NC2CCCC2)ccc1F	-3	49
O=S(=O)(Nc1ccc(Cl)cn1)c1ccc2[nH]c3c(c2c1)CCCC3	55*	-2
CCc1ccccc1NC=C1C(=O)OC(C)(C)OC1=O	-7	-5
CCOC(=O)c1cc(C)nn1C1CCN(C(=O)c2ccc(F)cc2F)CC1	-4	-3
Cc1ccc(C)c(-c2cc3c(N4CCC(C(=O)NCc5ccccn5)CC4)nccn3n2)c1	6	0
O=C(Nc1ccccc1-c1nc2ccccc2s1)c1cc(=O)c2ccccc2o1	3	-1
CCOC(=O)c1ccccc1NC(=O)CSc1nnc(-c2c[nH]c3ccccc23)n1C	1	-11
Cc1ccc(S(=O)(=O)N=C2C=C(Br)C(=O)C(Br)=C2)cc1	45	0
Cc1cc2nc3s/c(=C\c4ccc5c(c4)OCO5)c(=O)n3c2cc1C	-3	2
Cc1ccc(N2CCN(Cc3cc(=O)[nH]c(C(C)C)n3)CC2)cc1	4	0
O=C(NCCc1ccccc1)C1CC(=O)N(CCc2c[nH]c3ccc(Cl)cc23)C1 (stereo not drawn)	90*	-2
Cc1cc(C)nc(NC(c2ccco2)c2ccc3cccnc3c2O)n1 (stereo not drawn)	100*	-3
CCn1c(C2CCN(C(=O)CCC3CCCC3)C2)nc2cccnc21 (stereo not drawn)	18	-4
O=C1N(Cc2ccccc2)c2ccccc2C12Oc1ccccc1C1CC(c3ccco3)=NN12 (stereo not drawn)	32	4
CN(C)c1ccc(C(=O)N2CCC(CCOc3ccccc3F)CC2)cc1	88*	-6
Cc1ccc(C)n1-c1ccc(C(=O)O)cc1O	12	-1
COc1cccc(NC(=O)N2CCc3c(nc4cc(-c5ccccc5Cl)[nH]n4c3=O)C2)c1	51*	0
CC(=O)N1CCCc2ccc(NC(=O)C3CCCC3)cc21	-5	-6
Cc1cc(Br)ccc1NS(=O)(=O)c1ccc2nc(-c3ccccc3)[nH]c2c1	-2	-9
O=C(Cc1csc(NC(=O)c2cnccn2)n1)NCCc1c[nH]c2ccccc12	53*	-24
Cc1ccc(C(=O)Nc2ccc(S(=O)(=O)O)c3cc(S(=O)(=O)O)cc(S(=O)(=O)O)c23)cc1NC(=O)c1cccc(NC(=O)Nc2cccc(C(=O)Nc3cc(C(=O)Nc4ccc(S(=O)(=O)O)c5cc(S(=O)(=O)O)cc(S(=O)(=O)O)c45)ccc3C)c2)c1	.	53*
COC(=O)Oc1c(Cl)cc2oc(=O)sc2c1[N+](=O)[O-]	81*	9
O=C(Cc1cccs1)N1CCCn2nc(-c3cccnc3)cc2C1	5	10
SMILES	mHTT-CaM PPI inh	Pf apPOL block
Cc1csc(NC(=O)CSc2nnc(NC(=O)Cc3ccc(F)cc3)s2)n1	0	-3
COc1ccccc1CC(=O)N1CCC(CCOc2ccncc2)CC1	10	-4
O=C1Nc2ccc(Br)cc2/C1=C/c1ccc(O)cc1	100*	-29
Cc1ccc(S(=O)(=O)CCc2nnc(NC(=O)c3ccc([N+](=O)[O-])cc3)s2)cc1C	-1	-6
CCCN1C/C(=C\c2ccc3c(c2)OCO3)C(=O)/C(=C/c2ccc3c(c2)OCO3)C1	63*	1
O=C(/C=C/c1ccccc1)NC(Nc1cccnc1)C(Cl)(Cl)Cl (stereo not drawn)	31	0
NC(=O)c1cc(-c2ccccc2)sc1NC(=O)c1ccc([N+](=O)[O-])o1	16	4
O=C(c1ccc(-c2ccsc2)nc1)N1CCN(C2CCCCC2)CC1	-3	-1
Cc1cc(OS(C)(=O)=O)cc2c1C(=O)C(=Cc1ccccc1F)O2	-8	0
O=C(CN1C(=O)C(=O)c2ccccc21)c1ccc(Cl)cc1	0	-10
CC(=O)N1CCC(c2cnn(-c3cccc(C)c3)c2)CC1	100*	1
C[C@@H]1C(c2cccc(Cl)c2)=NN(c2ccccc2)[C@H]1C(=O)N1CCOC1=O	-24	-6
CCC(=O)N1CCN(S(=O)(=O)c2ccc(C)cc2)C1c1ccccc1 (stereo not drawn)	-10	-8
O=C(c1n[nH]c2c1CCCC2)N1CCc2c(nc3cc(-c4ccccc4Cl)[nH]n3c2=O)C1	59*	-4
COc1ccc(C(=O)CSc2nnc(-c3ccco3)n2-c2ccccc2)cc1	6	-1
CC(C)C(=O)N1CCN(c2nc3c(s2)CC(C(=O)NCc2ccccn2)CC3)CC1 (stereo not drawn)	-4	-6
CCNc1cc(N2CCC(CCC(=O)Nc3cc(C)ccc3OC)CC2)ncn1	55*	-4
Cc1ccc(S(=O)(=O)N2CCc3cc(NC(=O)c4ccccc4Cl)ccc32)cc1	-6	4
